# Screen size: about 320,000 compounds; about 22,000 (6.9%) were called active. About 27% were inconclusive and are not listed. For the sample, actives were picked, then their nearest neighbours and some compounds at random. Unmarked numbers belong to inactive results. Calls follow the shape of the dose curve; as a rule, active = well fitted inhibition curve with a large enough effect; inconclusive = small, poorly fitted or top-dose-only effect, or another doubt; inactive = no such curve, though single readings can be large or run the other way.
# Test: Primary qHTS for delayed death inhibitors of the malarial parasite plastid, 96 hour incubation
# Conditions: P. falciparum luciferase reporter growth; series mostly up to 28.7 µM; activity change, negative = inhibition: at the top concentration
# Method in brief: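 P. falciparum expressing integrated firefly luciferase grown in erythrocytes (2% hematocrit, 0.05% parasitemia final) with compounds for 96 hours at 37 C, 5% CO2. Growth inhibition read as loss of luminescence after adding luciferase detection reagent.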
# % is scaled to controls: 0 for no effect and ±100 for the full control effect; potency is read from the fitted curve at half-maximal effect.
Structure (SMILES),"activity change, negative = inhibition [%]",Potency
CN(CC(=O)Nc1cccc(F)c1)C(=O)C1CC(=O)N(CCc2ccccc2)C1 (configuration not stated),63,
CC(C)c1ccc(C2C(C(=O)c3ccco3)=C(O)C(=O)N2CC2CCCO2)cc1 (configuration not stated),-16,
N#Cc1ccc(-c2ccc(F)cc2)nc1Sc1ccccc1,-5.08,
CCN1C(=S)N[C@@H](c2cccc(C(F)(F)F)c2)C(C(=O)OC)=C1C,76.3,
CCOC(=O)Cc1csc(NC(=O)CSc2nc(C)cc(=O)[nH]2)n1,4.63,
CCOC(=O)N1CCN(C(=S)Nc2ccc(C)cc2C)CC1,0,
CCO[C@H]1OC(C(=O)N2CCN(Cc3ccccc3)CC2)=C[C@@H](c2cn(C(C)=O)c3ccccc23)[C@@H]1CCCO,,9.28 µM (active)
COC(=O)CC1=NN(c2ccccc2)C(=O)C1,,5.22 µM (active)
Cc1ccc2nc(/C(C#N)=C\c3ccc(OC(=O)c4cccs4)cc3)[nH]c2c1,,9.28 µM (active)
COc1ccc(S(=O)(=O)N2CCN(C(=O)N(C)C)C2C)cc1 (configuration not stated),27.7,
COc1ccccc1C(=O)NC(CCSC)C(=O)NNC(=O)c1csc(N2CCOCC2)n1 (configuration not stated),9.49,
c1ccc(-n2cccc2)c(N2CCCCC2)c1,7.08,
Cc1ccc(NC(=O)CSc2nc(CSc3ccc(C)cc3)cc(=O)[nH]2)cc1,-16.4,
O=C(CCc1nnc2ccc(NCc3ccco3)nn12)Nc1cc(F)ccc1F,-2.28,
Cc1cc(C(=O)NC2CCN(Cc3ccccc3)CC2)n[nH]1,57.9,
CC(C)C[C@H](NC(=O)C1CC(=O)N(c2ccc3c(c2)OCCO3)C1)C(=O)NC1CCCC1 (some centres not stated),-33.8,
CSc1ncccc1C(=O)NCc1ccccc1Cl,18,
O=C(Nc1ccn(Cc2ccc(F)cc2)n1)c1ccncc1,,9.28 µM (active)
c1ccc(-n2ncc3c(N4CCCC4)ncnc32)cc1,27.8,
Cc1cc(C)c(S(=O)(=O)n2cc(C(C)C(N)C(=O)O)c3ccccc32)c(C)c1 (configuration not stated),10.6,
CCCn1cc(S(=O)(=O)c2ccc(C)cc2)c(=O)c2cc(OCC)ccc21,32.7,
CN1CCN(S(=O)(=O)c2cccc(C(=O)N3CCc4ccccc43)c2)CC1,-2.85,
Cc1cc(C(=O)N/N=C\C(Br)=C\c2ccccc2)c(C)o1,11.7,
CCCCC(CCC(=O)Nc1ccc(C(=O)OCC)cc1)C(=O)O (configuration not stated),-4.38,
CC(C)Nc1nnc(SCC(=O)c2c[nH]c3ccccc23)s1,,10.4 µM (active)
COc1cc2c(cc1OC)CC(=O)N(CCCN(C)C[C@H]1Cc3cc(OC)c(OC)cc31)CC2,15.7,

Structure (SMILES),"activity change, negative = inhibition [%]",Potency
COC(=O)c1c(NC(=O)COc2ccc(Cl)cc2Cl)sc2c1CC(C)(C)NC2(C)C,,6.57 µM (active)
CN(C)S(=O)(=O)N1CCC(Oc2cccc(C(=O)NCCCC3CCCC3)c2)CC1,22,
Cc1ccc(NC(=O)Nc2cc(-c3ccccc3)nn2C)cc1Cl,22.7,
CSc1nc(C)nc(C2CC2)c1C#N,10.3,
Cc1cc(/C=C2/SC(=O)N(CC(=O)N3CCCC3)C2=O)c(C)n1C,0.761,
COc1ccc(-c2cc(C(=O)NCCCn3ccnc3)no2)cc1,,8.28 µM (active)
O=C(NCc1ccccc1)C1=C[C@@H](c2ccc(C(F)(F)F)cc2)C[C@@H](OCc2ccc(CO)cc2)O1,,4.65 µM (active)
O=C(OCCN1C(=O)c2ccccc2C1=O)Oc1ccccc1,-2.14,
O=S(=O)(NC1CCCC1)c1ccc(-n2cnnn2)cc1,0.984,
O=C(Cc1c(F)cccc1Cl)N1CCN(C(=O)c2ccco2)CC1,149,
CC(=O)Nc1ccc(NC(=O)CCN2C(=O)C3CC=CCC3C2=O)cc1 (configuration not stated),7.9,
CC(C)CCNC(=O)c1cccnc1Sc1ccccc1,55.7,
O=c1c2cc(Br)ccc2nc(-c2cccc(Cl)c2)n1O,23.5,
COc1ccc2c(c1)c1ncn(Cc3ccccn3)c(=O)c1n2C,-10.8,
CCOC(=O)Nc1ccc(NC(=O)OCC)cc1,41.7,
O=C(Nc1ccccc1F)C1C2C=CC3(O2)C1C(=O)N(c1cccnc1)C3C(=O)NC1CCCCC1 (configuration not stated),,13.1 µM (active)
COc1ccccc1C1CCN(C(=S)Nc2ccc(Br)cc2)CC1,22.2,
CCCCCCn1c(CN2CCCC(C)C2)nc2c1c(=O)n(C)c(=O)n2C (configuration not stated),-3.53,
O=S(=O)(NCc1cccnc1)c1ccc(Cl)nc1,69.2,
COC(=O)c1c(C)oc(C)c1S(=O)(=O)NCc1ccc(Cl)cc1,5.34,
O=C(NCCCn1ccnc1)c1cc(-c2ccccc2)on1,4.54,
O=C(O)c1cccc2c1C(=O)N(C1CCCC1)C2,5.46,
Nc1nnn(CC(=O)N/N=C/c2ccccc2)n1,5.79,
O=c1[nH]c(SCc2cccc(F)c2)nc2ccccc12,-15.5,
Cc1cc(=O)oc2c1ccc1ccccc12,5.33,
CCCn1nc(C(=O)N2CCCc3ccccc32)c2ccccc2c1=O,-23.3,

# Source: PubChem BioAssay AID504834 (National Center for Advancing Translational Sciences (NCATS), 2011)
